# In PubChem BioAssay (Tox21):
# Where “and” joins values, the source holds several entries; their conditions need not be identical. Equal values may be shown once. Unmarked numbers belong to inactive results. Inconclusive results are not listed. Entries that show only a call come without a potency. Calls of active or inactive are those of the source. Unless noted, calls come from the whole dose curve; as a rule, active = well fitted curve in the direction sought with a large enough effect in the repeat runs; inconclusive = weak or mixed curves; inactive = no such curve, though single readings can be large; an effect the other way counts as inactive or inconclusive.
# What was measured:
# [1] = qHTS assay to identify small molecule antagonists of the androgen receptor (AR) signaling pathway using the MDA cell line in the presence of 0.5 nM R1881 - cell viability counter screen (AID 1259242); note: nearly all actives have a fitted effect of over 45% in size; note: potency is the fitted concentration of half-maximal effect
# How it was run: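 Viability of MDA-kb2 cells was multiplexed with the luciferase AR readout; after 16 hr with compounds and R1881 at 0.5 nM final, CellTiter-Fluor fluorescence was recorded.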
# [2] = molecular target: Estrogen receptor (Homo sapiens) (UniProt P03372); assay: qHTS assay to identify small molecule antagonists of the estrogen receptor alpha (ER-alpha) signaling pathway using the BG1 cell line in the presence of 0.1 nM 17-beta-estradiol (AID 1259244); note: nearly all actives have a fitted effect of over 50% in size; note: potency is the fitted concentration of half-maximal effect
# Estrogen receptor (Homo sapiens), sequence (P03372 whole entry, looked up): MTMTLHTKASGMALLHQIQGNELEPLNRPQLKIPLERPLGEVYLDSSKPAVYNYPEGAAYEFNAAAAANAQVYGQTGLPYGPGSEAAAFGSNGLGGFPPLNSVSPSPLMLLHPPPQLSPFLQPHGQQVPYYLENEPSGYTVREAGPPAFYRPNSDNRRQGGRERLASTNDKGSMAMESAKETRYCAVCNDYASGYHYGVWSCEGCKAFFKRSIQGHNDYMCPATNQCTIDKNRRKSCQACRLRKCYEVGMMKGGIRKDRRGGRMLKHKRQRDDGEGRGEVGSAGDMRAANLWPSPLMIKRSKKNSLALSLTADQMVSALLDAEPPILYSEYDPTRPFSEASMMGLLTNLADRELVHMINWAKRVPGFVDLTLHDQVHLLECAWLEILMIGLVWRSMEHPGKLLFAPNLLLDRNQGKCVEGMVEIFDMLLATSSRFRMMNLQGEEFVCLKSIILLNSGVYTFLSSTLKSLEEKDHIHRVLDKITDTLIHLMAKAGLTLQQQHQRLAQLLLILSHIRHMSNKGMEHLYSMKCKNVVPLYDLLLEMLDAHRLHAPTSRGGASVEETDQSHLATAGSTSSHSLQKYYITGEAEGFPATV
# How it was run: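 Estradiol at 0.1 nM (final) stimulates the endogenous ER-alpha of VM7Luc4E2 cells carrying an ERE-driven luciferase; compounds are co-incubated 22 h at 37C and luciferase output quantified by luminescence.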
# [3] = qHTS assay to identify small molecule HDAC inhibitors (AID 1259364);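 note: wild-type HCT-116 cells with endogenous class I/II HDAC activity; top concentration of the series differs between compounds; nearly all actives have a fitted effect of over 45% in size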
# How it was run: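 Read-out: luminescence of HDAC-Glo I/II reagent, 30 min RT, reflecting class I/II deacetylase activity in whole HCT-116 cells pre-exposed 2 h to DMSO-dissolved compounds.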
# [4] = qHTS assay to identify small molecule HDAC inhibitors - cell viability counter screen (AID 1259365); note: series mostly up to about 92 µM; nearly all actives have a fitted effect of over 50% in size
# How it was run: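 CellTiter-Glo luminescence (30 min, room temperature) reported viability after a 2 h compound exposure at 37 C. Cells: wild-type HCT-116, 1,500 per well, seeded the night before.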
# [5] = qHTS assay to identify small molecule agonists of the sonic hedgehog signaling (Shh) pathway - cell viability counter screen (AID 1259366); note: nearly all actives have a fitted effect of over 50% in size; note: potency is the fitted concentration of half-maximal effect
# How it was run: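 Cytotoxicity counter screen: CellTiter-Fluor reagent added after 23 h compound exposure, then 1 h at 37C and fluorescence read. Cells were 3T3 Gli1-Luc, seeded 2,000 per well and dosed 4 h post-plating.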
# [6] = qHTS assay to identify small molecule antagonists of the sonic hedgehog signaling (Shh) pathway - cell viability counter screen (AID 1259367); note: nearly all actives have a fitted effect of over 55% in size; note: potency is the fitted concentration of half-maximal effect
# How it was run: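 After a 4 hr settling period, 3T3 Gli1-Luc cells were treated with DMSO-dissolved chemicals and conditioned medium, kept 24 hr at 37C in 5% CO2, and assayed for viability by CellTiter-Fluor fluorescence following 1 hr reagent incubation.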
# [7] = qHTS assay to identify small molecule agonists of the sonic hedgehog signaling (Shh) pathway (AID 1259368; calls by dose curve;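 note: NIH/3T3-derived 3T3Gli1-Luc cells carrying a stable Gli1-driven firefly luciferase reporter; series mostly up to about 92 µM; nearly all actives have a fitted effect of over 15% in size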)
# How it was run: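 A Gli1 transcriptional response element controlled firefly luciferase in 3T3Gli1-Luc cells. Compounds and a positive control were added 4 hr after plating, and cells were incubated a further 24 hr at 37 C before luminescence detection.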
# [8] = qHTS assay to identify small molecule antagonists of the sonic hedgehog signaling (Shh) pathway (AID 1259369; calls by dose curve; note: nearly all actives have a fitted effect of over 45% in size; note: potency is the fitted concentration of half-maximal effect)
# How it was run: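 For antagonist detection, the reporter line received test compounds together with conditioned medium, incubated 24hr at 37 C, 5% CO2, then luminescence was recorded following 30min room-temperature luciferase reagent incubation.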
smiles,measurement,setting,value
C(=C/c1ccccc1)/c1ccccc1,Potency,[1],inactive
same,Potency,[2],inactive
same,Potency,[3],inactive
same,Potency,[4],inactive
same,Potency,[5],inactive
same,Potency,[6],inactive
same,Potency,[7],inactive
same,Potency,[8],inactive
CC(C)=CC1CC(C)CCO1 (stereo unspecified),Potency,[1],inactive
same,Potency,[2],inactive
same,Potency,[3],inactive
same,Potency,[4],inactive
same,Potency,[5],inactive
same,Potency,[6],inactive
same,Potency,[7],inactive
same,Potency,[8],inactive
CC1CNCC(C)O1 (stereo unspecified),Potency,[1],inactive
same,Potency,[2],inactive
same,Potency,[3],inactive
same,Potency,[4],inactive
same,Potency,[5],inactive
same,Potency,[6],inactive
same,Potency,[7],inactive
same,Potency,[8],inactive
C=C[C@](C)(O)CC[C@@H]1[C@@]2(C)CCCC(C)(C)[C@@H]2CC[C@@]1(C)O,Potency,[1],inactive
same,Potency,[2],61.1 µM (active)
same,Potency,[3],inactive
same,Potency,[4],inactive
same,Potency,[7],inactive
same,Potency,[8],61.1 µM (active)
CCC(=O)CC(C)CC (stereo unspecified),"viability change, negative = cytotoxic",[1],2.57% [at 0.349 µM]
same,"activity change, negative = inhibition",[2],2.34% [at 0.349 µM]
same,"activity change, negative = inhibition",[3],2.62% [at 0.349 µM]
same,"activity change, negative = cytotoxicity",[4],3.99% [at 0.349 µM]
same,"viability change, negative = cytotoxic",[5],4% [at 0.349 µM]
same,"viability change, negative = cytotoxic",[6],2.54% [at 0.349 µM]
same,activity change,[7],"-0.87% [at 0.349 µM, stronger effect = higher value]"
same,"activity change, negative = inhibition",[8],19.5% [at 0.349 µM]
CC(C)(C)c1cc(CCC(=O)NCCCCCCNC(=O)CCc2cc(C(C)(C)C)c(O)c(C(C)(C)C)c2)cc(C(C)(C)C)c1O,Potency,[1],inactive
same,Potency,[2],inactive
same,Potency,[3],inactive
same,Potency,[4],inactive
same,Potency,[5],inactive
same,Potency,[6],inactive
same,Potency,[7],inactive
same,Potency,[8],inactive
CCc1cccc(C)c1,Potency,[1],inactive
same,Potency,[2],inactive
same,Potency,[3],inactive
same,Potency,[4],inactive
same,Potency,[5],inactive
same,Potency,[6],inactive
same,Potency,[7],inactive
same,Potency,[8],inactive
CCCCCCCC/C=C\CCCCCCCC(=O)OCCOC(=O)CCCCCCC/C=C\CCCCCCCC,Potency,[1],inactive
same,Potency,[2],inactive
same,Potency,[4],inactive
same,Potency,[5],inactive
same,Potency,[6],inactive
same,Potency,[7],inactive
same,Potency,[8],inactive
CCCCCCCCCCCCCC[n+]1ccccc1,Potency,[1],24.3 µM (active)
same,Potency,[2],2.17 µM (active)
same,Potency,[3],inactive
same,Potency,[4],inactive
same,Potency,[5],61.1 µM (active)
same,Potency,[6],61.1 µM (active)
same,Potency,[7],inactive
same,Potency,[8],0.0049 µM (active)
CCCCCCCCC(C)=O,Potency,[1],inactive
same,Potency,[2],inactive
same,Potency,[3],inactive
same,Potency,[4],inactive
same,Potency,[5],inactive
same,Potency,[6],inactive
same,Potency,[7],inactive
same,Potency,[8],inactive
C[C@]12CC[C@H]3C(=CCc4cc(O)ccc43)[C@@H]1CCC2=O,Potency,[1],inactive
same,Potency,[2],inactive
same,Potency,[3],inactive
same,Potency,[4],inactive
same,Potency,[5],inactive
same,Potency,[7],inactive
same,Potency,[8],21.7 µM (active)
COc1ccc2sc(C(=O)Nc3nnn[nH]3)c(OC(C)C)c2c1,Potency,[1],inactive
same,Potency,[2],30.5 µM (active)
same,Potency,[3],inactive
same,Potency,[4],inactive
same,Potency,[5],27.2 µM (active)
same,Potency,[7],inactive
same,Potency,[8],6.83 µM (active)
C=C1C(C)(C)[C@@]2(Cl)C(Cl)[C@]1(Cl)C(Cl)(Cl)C2(Cl)Cl (stereo partly specified),Potency,[1],inactive
same,Potency,[2],inactive
same,Potency,[3],inactive
same,Potency,[4],inactive
same,Potency,[6],inactive
same,Potency,[7],inactive
same,Potency,[8],21.3 µM (active)
CCOCN(C(=O)CS(=O)(=O)O)c1c(C)cccc1CC,Potency,[1],inactive
same,Potency,[2],inactive
same,Potency,[3],inactive
same,Potency,[4],inactive
same,Potency,[5],inactive
same,Potency,[6],inactive
same,Potency,[7],inactive
same,Potency,[8],inactive
CCCCCCCCCCCCCCCC,Potency,[1],inactive
same,Potency,[2],inactive
same,Potency,[3],inactive
same,Potency,[4],inactive
same,Potency,[5],inactive
same,Potency,[6],inactive
same,Potency,[7],inactive
same,Potency,[8],inactive
ClC/C=C\CCl,Potency,[1],inactive
same,Potency,[2],inactive
same,Potency,[3],inactive
same,Potency,[4],inactive
same,Potency,[5],inactive
same,Potency,[6],inactive
same,Potency,[7],inactive
same,Potency,[8],inactive
CC(C)(C)C1=CC(=O)C=C(C(C)(C)C)C1=O,Potency,[1],inactive
same,Potency,[2],inactive
same,Potency,[3],inactive
same,Potency,[4],inactive
same,Potency,[5],inactive
same,Potency,[6],inactive
same,Potency,[7],inactive
same,Potency,[8],inactive
O=C1OC(=O)c2cccc3cccc1c23,Potency,[1],inactive
same,Potency,[2],inactive
same,Potency,[3],inactive
same,Potency,[4],inactive
same,Potency,[5],inactive
same,Potency,[6],inactive
same,Potency,[7],inactive
same,Potency,[8],inactive
CCCCCCCCCCCCOC(=O)c1cc(O)c(O)c(O)c1,Potency,[1],60.9 µM (active)
same,Potency,[2],30.5 µM (active) and 34.4 µM (active)
same,Potency,[3],inactive
same,Potency,[4],inactive
same,Potency,[5],43.1 µM (active)
same,Potency,[6],34.2 µM (active) and 6.11 µM (active)
same,Potency,[8],1.21 µM (active) and 2.17 µM (active)
CC(C)(C)c1n[nH]c(=O)n(N)c1=O,Potency,[1],inactive
same,Potency,[2],inactive
same,Potency,[3],inactive
same,Potency,[4],inactive
same,Potency,[5],inactive
same,Potency,[6],inactive
same,Potency,[7],inactive
same,Potency,[8],inactive
CC(CN(C)C)CN1c2ccccc2CCc2ccccc21 (stereo unspecified),Potency,[1],inactive
same,Potency,[2],inactive
same,Potency,[3],inactive
same,Potency,[4],inactive
same,Potency,[5],inactive
same,Potency,[6],inactive
same,Potency,[7],inactive
same,Potency,[8],2.37 µM (active)
CC(C)=CCCC(C)O (stereo unspecified),Potency,[1],inactive
same,Potency,[2],inactive
same,Potency,[3],inactive
same,Potency,[4],inactive
same,Potency,[5],inactive
same,Potency,[6],inactive
same,Potency,[7],inactive
same,Potency,[8],inactive
C/C=C/C(=O)Oc1c(CCCCCC(C)C)cc([N+](=O)[O-])cc1[N+](=O)[O-],Potency,[1],15.4 µM (active)
same,Potency,[2],4.33 µM (active)
same,Potency,[3],inactive
same,Potency,[4],inactive
same,Potency,[5],61.1 µM (active)
same,Potency,[6],54.5 µM (active)
same,Potency,[7],inactive
same,Potency,[8],2.17 µM (active)
CC(C)C(=O)OCc1ccccc1,Potency,[1],inactive
same,Potency,[2],inactive
same,Potency,[3],inactive
same,Potency,[4],inactive
same,Potency,[5],inactive
same,Potency,[6],inactive
same,Potency,[7],inactive
same,Potency,[8],inactive
Brc1ccccn1,Potency,[1],inactive
same,Potency,[2],inactive
same,Potency,[3],inactive
same,Potency,[4],inactive
same,Potency,[5],inactive
same,Potency,[6],inactive
same,Potency,[7],inactive
same,Potency,[8],inactive
O=C=NCc1cccc(CN=C=O)c1,"viability change, negative = cytotoxic",[1],-0.671% [at 19 µM]
same,"activity change, negative = inhibition",[2],2.93% [at 19 µM]
same,"activity change, negative = inhibition",[3],3.12% [at 19 µM]
same,"activity change, negative = cytotoxicity",[4],0.277% [at 19 µM]
same,"viability change, negative = cytotoxic",[5],4.73% [at 19 µM]
same,"viability change, negative = cytotoxic",[6],-1.32% [at 19 µM]
same,activity change,[7],"-1.18% [at 18.9 µM, stronger effect = higher value]"
same,"activity change, negative = inhibition",[8],11.1% [at 19 µM]
